# Measurements reported in PubChem BioAssay (NCATS).
# A number with no mark means an inactive call. Results filed as inconclusive are left out. Calls of active or inactive are those of the source. Unless noted, calls come from the whole dose curve; as a rule, active = well fitted curve in the direction sought with a large enough effect; inconclusive = small, poorly fitted or top-dose-only effect, or another doubt; inactive = no such curve, though single readings can be large; an effect the other way counts as inactive or inconclusive.
# Legend:
# [1] = target: Lysosomal acid glucosylceramidase (Homo sapiens) (UniProt P04062); assay: Glucocerebrosidase-p2 (AID 348; in the data active = potency below about 10 µM; note: potency is the fitted concentration of half-maximal effect); settings: purified GBA, blue fluorogenic substrate, 40 min
# Method in brief: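 Compounds titrated from 0.6 nM upwards against 0.2 nM enzyme in pH 5.9 citric acid/KH2PO4, taurocholate, tween-20; blue fluorogenic substrate 80 uM, 40 min room temperature, stopped and read Ex 365/Em 440 for AC50.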
# [2] = target: Cytochrome P450 1A2 (Homo sapiens) (UniProt P05177); assay: p450-cyp1a2 (AID 410; calls by dose curve; note: potency is the fitted concentration of half-maximal effect;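 for activity change, negative = inhibition: -100% = full effect of reference inhibitor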); settings: recombinant CYP1A2, luciferin-ME demethylation, luminescence; series mostly up to 11.4 µM
# Method in brief: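 Human CYP1A2 (20nM) demethylated Luciferin-ME at its Km (100uM) in 100mM KPO4. After 10 min compound preincubation, NADPH regeneration ran the reaction 60 min at room temperature. Luciferin was read by luminescence, normalized to 57 uM furafylline.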
# [3] = Stat Signaling Pathway (AID 446; active = well fitted curve in either direction with a large enough effect, not every such curve was filed as active;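 note: ME-180 cervical cancer cells given 40 pM IL-6 alongside compound; SIE-controlled beta-lactamase reporter measured as 460/530 nm FRET emission ratio; % is set by controls: 0 for no effect and ±100 for the full control effect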); settings: ME-180 SIE beta-lactamase reporter, IL-6 stimulated, 5 h; at 7.69 µM (top of the series) unless noted
# Method in brief: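 ME-180 SIE-bla cells; overnight plating; cpd + IL-6 40 pM, 5 h, 37 C; LiveBLAzer 2.5 h RT; 460/530 nm emission ratio. Normalized to 300 pM IL-6 and 125 nM JAK inhibitor controls.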
# [4] = target: Glucocorticoid receptor (Homo sapiens) (UniProt P04150); assay: GR-GFP Redistribution (AID 450;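 active = compounds whose dose series gives a full or clear partial fitted curve of increased nuclear translocation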; note: potency is the fitted concentration of half-maximal effect); settings: U2OS GR-GFP nuclear translocation, laser cytometry, 2 h
# [5] = target: Glucocorticoid receptor (Homo sapiens) (UniProt P04150); assay: GR-EFC Redistribution (AID 451; calls by dose curve; note: potency is the fitted concentration of half-maximal effect); settings: CHO-K1 GR-EFC translocation, beta-gal luminescence, 2 h
# Method in brief: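 CHO-K1 cells stably expressing nuclear-localized β-gal enzyme acceptor and GR fused C-terminally to the enzyme donor fragment; ligand-driven nuclear translocation restores β-gal by complementation. Compounds titrated up to 46 uM final, 2 h at 37 °C; luminescence read.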
# [6] = target: Mitogen-activated protein kinase 10 (Mus musculus) (UniProt Q61831); assay: JNK3 AlphaScreen Assay (AID 530; active = well fitted curve in either direction with a large enough effect, not every such curve was filed as active;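 note: kinase came from lysate of stimulated human HepG2 cells; signal reports phosphorylation of biotinylated GST-cJun 1-79 at Ser73 with 10 µM ATP; % is set by controls: 0 for no effect and ±100 for the full control effect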); settings: JNK3 lysate, c-Jun phosphorylation; series mostly up to 57.1 µM
# Method in brief: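 JNK3 came from HepG2 lysates pre-activated with IL-1beta and TNF-alpha and phosphorylated biotinylated GST-cJun (1-79) at 10 uM ATP, pH 7.6, room temperature. Compounds were titrated. AlphaScreen signal used anti-phospho-cJun (Ser73) antibody.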
# [7] = target: 3',5'-cyclic-AMP phosphodiesterase 4B (Homo sapiens) (UniProt Q07343); assay: qHTS Assay for Inhibitors of PDE-IV (AID 607; active = well fitted activation curve with a large enough effect in the main read-out, with a control signal flat, not every such curve was filed as active; note: % of control where 0% means no effect); settings: HEK293 ACTOne CNG channel cells, membrane potential fluorescence; series mostly up to 22.9 µM
# Method in brief: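 ACTOne HEK293 cells carry a modified cAMP-gated CNG channel and express endogenous PDE4; plated 1000 cells/well, compounds up to 22.9 uM final. Membrane-potential dye fluorescence (ex 535/em 590) was read; parental cells received 10 uM forskolin + 100 uM RO 20-1724.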
# [8] = target: Cytochrome P450 2C9 (Homo sapiens) (UniProt P11712); assay: qHTS Assay for Inhibitors and Substrates of Cytochrome P450 2C9 (AID 883); settings: recombinant CYP2C9, luciferin-H luminescence, 60 min; series mostly up to 57.1 µM; note: nearly all actives have a fitted effect of over 60% in size; note: potency is the fitted concentration of half-maximal effect
# Method in brief: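 Human CYP2C9 (10nM) hydroxylated Luciferin-H (100uM, at its KM) to luciferin in 25mM KPO4. Compound was preincubated 10 min at 37C, then NADPH regeneration started a 60 min reaction at 37C. Luminescence was read after detection reagent, normalized to 57uM sulphaphenazole.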
# [9] = target: Cytochrome P450 2C19 (Homo sapiens) (UniProt P33261); assay: qHTS Assay for Inhibitors and Substrates of Cytochrome P450 2C19 (AID 899); settings: recombinant CYP2C19, luciferin-H EGE luminescence; series mostly up to 11.4 µM; note: potency is the fitted concentration of half-maximal effect; nearly all actives have a fitted effect of over 60% in size
# Method in brief: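 Human CYP2C19 (5nM) with Luciferin-H EGE at 10uM (its KM) in 50mM KPO4 was preincubated with compound for 10 min at 37C. NADPH regeneration started a 60 min 37C reaction. Luciferin was read by luminescence, normalized to 57uM ketoconazole.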
# [10] = AP1 Signaling Pathway (AID 357; active = well fitted curve in either direction with a large enough effect, not every such curve was filed as active;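 note: ME-180 reporter cells stimulated with EGF at its EC50 level; % is set by controls: 0 for no effect and ±100 for the full control effect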); settings: ME-180 AP-1-bla reporter, EGF-induced, beta-lactamase ratio, 5 h; at 7.69 µM (top of the series) unless noted
# Method in brief: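 Cells are seeded overnight, exposed to compound titrations and an EC50 level of EGF for 5 hours at 37 °C, then loaded with CCF4 dye for 2.5 hours. Beta-lactamase activity under the AP-1 element is read as a blue/green ratio.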
# [11] = NFAT Signaling Pathway (AID 444; active = well fitted curve in either direction with a large enough effect, not every such curve was filed as active;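 note: carbachol stimulus at about its EC50 of 1 µM final; % is set by controls: 0 for no effect and ±100 for the full control effect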); settings: Jurkat NFAT-bla M1, carbachol, beta-lactamase ratio, 5 h; at 7.69 µM (top of the series) unless noted
# Method in brief: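 Jurkat cells carrying an NFAT-driven β-lactamase reporter and co-transfected muscarinic M1 receptor were treated with compound plus carbachol (1 uM final, an EC50 level) for 5 h at 37 °C. CCF4 loading followed for 1 h at RT; 460/530 nm ratio gave %activity.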
# [12] = target: Guanine nucleotide-binding protein G(i) subunit alpha-1 (Homo sapiens) (UniProt P63096); assay: qHTS Assay for Inhibitors of RGS12 GoLoco Motif Activity (Green Fluorophore) (AID 879); settings: Galphai1/FITC-RGS12 GoLoco peptide, fluorescence polarization; series mostly up to 57.1 µM;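 note: 0% = labeled peptide with Gαi1 and full inhibition = labeled peptide alone without protein; negative values mean loss of peptide binding seen as reduced polarization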
# Method in brief: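 Fluorescence polarization assay: 50 nM Gαi1 with 10 nM FITC-labeled RGS12 GoLoco peptide in 10 mM Tris pH 7.5, 150 mM NaCl, 0.1 mM GDP, 0.05% NP40, 10 min at room temperature with compound.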
# [13] = target: Cytochrome P450 3A4 (Homo sapiens) (UniProt P08684); assay: qHTS Assay for Inhibitors and Substrates of Cytochrome P450 3A4 (AID 884); settings: recombinant CYP3A4, Luciferin-PPXE luminescence; series mostly up to 57.1 µM; note: nearly all actives have a fitted effect of over 50% in size; note: potency is the fitted concentration of half-maximal effect
# Method in brief: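 20 nM human CYP3A4 with 25 uM Luciferin-PPXE (at KM) in 200 mM KPO4, preincubated 10 min with compound; NADPH regeneration started a 60 min RT reaction. Luciferin detected by luminescence, normalized to 57 uM ketoconazole as full inhibition.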
# [14] = qHTS Assay for Identification of Small Molecule Antagonists for NFkB Signaling Pathway (AID 895; active = well fitted inhibition curve with a large enough effect in the signal ratio, with a control signal flat, not every such curve was filed as active; the % refers to the signal ratio; note: % is set by controls: 0 for no effect and ±100 for the full control effect); settings: NFkB beta-lactamase reporter cells, FRET ratio 460/530; series mostly up to 38.3 µM
# Method in brief: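 NFkB-bla ME-180 cervical carcinoma cells with beta-lactamase reporter under NFkB response element; compounds added, then TNF alpha at 10 pM final (EC50), 5 h at 37 C. LiveBLAzer substrate 2 h, room temperature; emission 460/530 nm at 405 nm excitation.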
# [15] = qHTS Assay for Identification of Small Molecule Agonists for Thrombopoietin (TPO) Signaling Pathway (AID 917); settings: TPO signaling pathway reporter cells, agonist qHTS; series mostly up to 38.5 µM; note: % is set by controls: 0 for no effect and ±100 for the full control effect
# Method in brief: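 Activators of TPO signaling were sought in murine Ba/F3 cells transfected with the human receptor, using a luciferase gene driven by the Glycoprotein IIb promoter; 24-hr compound exposure at 37 C alongside 26 pM TPO, in IL-3-free medium.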
# [16] = target: Muscarinic acetylcholine receptor M1 (Rattus norvegicus) (UniProt P08482); assay: qHTS Assay for Antagonists of Acetylcholine Muscarinic M1 Receptor: Kinetic Measurement of Intracellular Calcium Response (AID 943); settings: M1-expressing cells, kinetic intracellular calcium fluorescence; series mostly up to 35.3 µM;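 note: Fluo-4 calcium signal as peak divided by basal fluorescence over 4 min; nearly all actives have a fitted effect of over 75% in size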
# Method in brief: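 CHO cells stably expressing rat M1 were loaded with no-wash Fluo-4 dye for 1 h at 37C, pre-incubated 10 min with compound, then challenged with EC80 carbachol (100 nM final); kinetic calcium read 4 min, peak/basal ratio.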
# [17] = target: Muscarinic acetylcholine receptor M1 (Rattus norvegicus) (UniProt P08482); assay: qHTS Assay for Antagonists of Acetylcholine Muscarinic M1 Receptor: Measurement of IP-One Response (AID 944); settings: CHO-M1 cells, IP-One HTRF, antagonist mode; series mostly up to 46.1 µM; note: nearly all actives have a fitted effect of over 75% in size
# Method in brief: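 CHO cells expressing rat M1 receptor, recovered overnight, were pre-incubated 10 min with compound, then stimulated 30 min with carbachol at EC80 (200 nM) in LiCl-containing buffer, pH 7.4. IP1 accumulation was read by HTRF (620/665 nm).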
# [18] = target: Pyruvate kinase (Leishmania mexicana) (UniProt Q27686); assay: qHTS Validation Assay for Inhibitors of Leishmania Mexicana Pyruvate Kinase (AID 945);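 note: 0% = DMSO only neutral control wells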; settings: purified L. mexicana pyruvate kinase, enzyme activity, E451W mutant enzyme; series mostly up to 57.5 µM
# Method in brief: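 Read-out: luminescence from PKLight stop/detection reagent, data normalized to DMSO. Reaction: 0.2 nM E451W LmPYK, 0.5 mM PEP, 0.1 mM ADP, pH 7.2, 1 h room temperature.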
# [19] = target: Pyruvate kinase PKM (Homo sapiens) (UniProt P14618); assay: qHTS Assay for Activators of Human Muscle Pyruvate Kinase (AID 954; active = well fitted curve in the direction sought with a large enough effect, not every such curve was filed as active;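 note: 0% = uninhibited enzyme and -100% = no enzyme or full thiadiazolimine inhibition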); settings: purified human muscle pyruvate kinase, luciferase-coupled luminescence, 1 h; series mostly up to 57.5 µM
# Method in brief: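 Luminescence from a luciferase ATP-detection/stop reagent reported PKM2 activity. Reactions contained 0.1 nM purified human enzyme, 0.5 mM PEP, 0.1 mM ADP and 7 mM MgCl2 at pH 7.2, run 1 h at RT.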
# [20] = target: Alpha-galactosidase (Coffea arabica) (UniProt Q42656); assay: Counterscreen for Glucocerebrosidase Inhibitors: qHTS Assay for Coffee Bean alpha-Galactosidase at pH 4.5 (AID 957); settings: purified coffee bean alpha-galactosidase, fluorogenic substrate; series mostly up to 76.9 µM;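 note: plate controls were enzyme alone for no effect and no enzyme for full effect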
# Method in brief: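 Green coffee bean enzyme (2 nM final) was incubated with compounds (0.7 nM to 77 uM) and 4-methylumbelliferyl alpha-D-galactopyranoside (80 uM final) in 50 mM citric acid, 0.005% Tween-20, pH 4.5, 20 min at room temperature; AC50 from Hill fits.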
# [21] = target: Alpha-galactosidase A (Homo sapiens) (UniProt P06280); assay: Counterscreen for Glucocerebrosidase Inhibitors: qHTS Assay for Human alpha-Galactosidase at pH 4.5 (AID 992); settings: purified enzyme, fluorogenic substrate; series mostly up to 76.9 µM; note: 0% is about no effect
# Method in brief: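 Enzyme at 2 nM final was combined with compound (0.7 nM to 77 uM) and 80 uM 4-methylumbelliferyl alpha-D-galactopyranoside in 50 mM citric acid, 0.005% Tween-20, pH 4.5. After 20 min at room temperature, fluorescence was read (Ex 365/Em 440 nm); AC50 came from Hill fits.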
# [22] = target: alpha-glucosidase (Oryza sativa, rice) (UniProt Q653V4); assay: Counterscreen for Glucocerebrosidase Inhibitors: qHTS Assay for Rice alpha-Glucosidase at pH 5.0 (AID 997); settings: rice alpha-glucosidase enzyme activity; series mostly up to 76.9 µM;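 note: 0% = full activity with enzyme and -100% = basal without enzyme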
# Method in brief: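 Rice alpha-glucosidase (4 nM final) with 400 uM 4-methylumbelliferyl-alpha-D-glucopyranoside in citrate buffer pH 5.0, 20 min at room temperature, stopped at pH 10; fluorescence 365/440 nm, compounds 0.7 nM–77 uM, AC50 from Hill fits.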
# [23] = target: Alpha-galactosidase (Coffea arabica) (UniProt Q42656); assay: Counterscreen for Glucocerebrosidase Inhibitors: qHTS Assay for Coffee Bean alpha-Galactosidase at pH 5.9 (AID 998); settings: coffee bean alpha-galactosidase enzyme assay; series mostly up to 76.9 µM;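 note: plate controls were uninhibited enzyme for no effect and no-enzyme basal signal for full effect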
# Method in brief: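 Green coffee bean enzyme (2 nM final) was incubated with compounds (0.7 nM–77 uM) and 4-methylumbelliferyl alpha-D-galactopyranoside (80 uM) in citrate buffer pH 5.9, 20 min at room temperature. High-pH stop; fluorescence 365/440 nm; AC50 from Hill fits.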
# [24] = qHTS Assay for Identification of Small Molecule Agonists for Hypoxia Response Element Signaling Pathway (AID 914; active = well fitted activation curve with a large enough effect in the signal ratio, with a control signal flat, not every such curve was filed as active; the % refers to the signal ratio; note: % of control where 0% means no effect); settings: ME-180 (cervical carcinoma) HRE-bla reporter, beta-lactamase ratio, CoCl2, 17 h; active compounds read high
# Method in brief: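 qHTS titration; ME-180 HRE-bla cells; EC50 CoCl2 co-treatment, 17 h at 37 degrees Celsius; CCF4 dye, ex 405nm, em 460nm and 530nm; %Activity from ratio; AC50.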
# Sequence of Glucocorticoid receptor (Homo sapiens) (P04150 whole entry, looked up, the tested form may be a part): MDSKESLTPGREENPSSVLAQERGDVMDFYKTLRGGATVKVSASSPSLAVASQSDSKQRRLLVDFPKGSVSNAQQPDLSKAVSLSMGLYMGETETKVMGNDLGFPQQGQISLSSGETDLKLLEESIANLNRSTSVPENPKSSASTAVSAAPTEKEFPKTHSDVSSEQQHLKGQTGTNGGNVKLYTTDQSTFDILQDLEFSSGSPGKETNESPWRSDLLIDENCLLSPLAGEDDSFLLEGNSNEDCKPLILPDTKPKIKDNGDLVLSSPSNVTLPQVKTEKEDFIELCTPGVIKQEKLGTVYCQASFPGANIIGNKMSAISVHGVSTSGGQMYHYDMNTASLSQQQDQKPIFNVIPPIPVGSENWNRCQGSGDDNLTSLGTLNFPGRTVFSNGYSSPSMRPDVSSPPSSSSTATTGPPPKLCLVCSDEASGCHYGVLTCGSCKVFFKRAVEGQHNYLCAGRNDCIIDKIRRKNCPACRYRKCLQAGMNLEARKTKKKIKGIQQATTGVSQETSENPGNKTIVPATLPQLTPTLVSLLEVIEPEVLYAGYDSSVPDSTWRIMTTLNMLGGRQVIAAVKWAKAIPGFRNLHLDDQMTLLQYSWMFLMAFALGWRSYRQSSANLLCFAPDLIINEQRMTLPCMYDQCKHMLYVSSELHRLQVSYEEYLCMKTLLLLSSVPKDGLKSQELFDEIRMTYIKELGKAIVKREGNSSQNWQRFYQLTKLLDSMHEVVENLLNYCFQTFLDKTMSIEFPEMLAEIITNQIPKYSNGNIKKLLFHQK
# Sequence of Lysosomal acid glucosylceramidase (Homo sapiens) (P04062 whole entry, looked up): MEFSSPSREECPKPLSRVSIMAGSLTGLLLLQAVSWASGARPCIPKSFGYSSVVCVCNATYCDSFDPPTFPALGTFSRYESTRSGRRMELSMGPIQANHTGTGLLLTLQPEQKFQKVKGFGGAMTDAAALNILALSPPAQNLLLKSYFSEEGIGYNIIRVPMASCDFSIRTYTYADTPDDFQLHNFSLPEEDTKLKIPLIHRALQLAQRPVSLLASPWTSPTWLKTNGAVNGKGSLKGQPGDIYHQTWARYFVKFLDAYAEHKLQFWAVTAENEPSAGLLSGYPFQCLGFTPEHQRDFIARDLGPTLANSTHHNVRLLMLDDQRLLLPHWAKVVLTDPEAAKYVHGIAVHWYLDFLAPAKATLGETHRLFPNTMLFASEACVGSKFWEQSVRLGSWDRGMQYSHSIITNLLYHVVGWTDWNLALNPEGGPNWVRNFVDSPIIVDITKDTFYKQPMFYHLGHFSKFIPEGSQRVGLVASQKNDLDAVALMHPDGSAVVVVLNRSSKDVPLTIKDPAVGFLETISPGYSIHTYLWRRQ
# Sequence of Cytochrome P450 2C9 (Homo sapiens) (P11712 whole entry, looked up): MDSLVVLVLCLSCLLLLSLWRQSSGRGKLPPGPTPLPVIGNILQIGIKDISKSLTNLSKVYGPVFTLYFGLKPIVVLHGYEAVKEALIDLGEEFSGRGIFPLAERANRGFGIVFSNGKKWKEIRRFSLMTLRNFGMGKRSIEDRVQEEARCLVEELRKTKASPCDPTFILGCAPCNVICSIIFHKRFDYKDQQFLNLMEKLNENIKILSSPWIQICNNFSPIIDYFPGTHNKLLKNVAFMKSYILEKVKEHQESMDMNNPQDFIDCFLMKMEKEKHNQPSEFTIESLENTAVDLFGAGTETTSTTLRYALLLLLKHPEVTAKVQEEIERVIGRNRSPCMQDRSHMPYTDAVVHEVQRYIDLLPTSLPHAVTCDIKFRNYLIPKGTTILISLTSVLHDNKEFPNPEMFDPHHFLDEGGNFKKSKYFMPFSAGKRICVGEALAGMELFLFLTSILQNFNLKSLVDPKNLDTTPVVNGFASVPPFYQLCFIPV
# Sequence of 3',5'-cyclic-AMP phosphodiesterase 4B (Homo sapiens) (Q07343 whole entry, looked up): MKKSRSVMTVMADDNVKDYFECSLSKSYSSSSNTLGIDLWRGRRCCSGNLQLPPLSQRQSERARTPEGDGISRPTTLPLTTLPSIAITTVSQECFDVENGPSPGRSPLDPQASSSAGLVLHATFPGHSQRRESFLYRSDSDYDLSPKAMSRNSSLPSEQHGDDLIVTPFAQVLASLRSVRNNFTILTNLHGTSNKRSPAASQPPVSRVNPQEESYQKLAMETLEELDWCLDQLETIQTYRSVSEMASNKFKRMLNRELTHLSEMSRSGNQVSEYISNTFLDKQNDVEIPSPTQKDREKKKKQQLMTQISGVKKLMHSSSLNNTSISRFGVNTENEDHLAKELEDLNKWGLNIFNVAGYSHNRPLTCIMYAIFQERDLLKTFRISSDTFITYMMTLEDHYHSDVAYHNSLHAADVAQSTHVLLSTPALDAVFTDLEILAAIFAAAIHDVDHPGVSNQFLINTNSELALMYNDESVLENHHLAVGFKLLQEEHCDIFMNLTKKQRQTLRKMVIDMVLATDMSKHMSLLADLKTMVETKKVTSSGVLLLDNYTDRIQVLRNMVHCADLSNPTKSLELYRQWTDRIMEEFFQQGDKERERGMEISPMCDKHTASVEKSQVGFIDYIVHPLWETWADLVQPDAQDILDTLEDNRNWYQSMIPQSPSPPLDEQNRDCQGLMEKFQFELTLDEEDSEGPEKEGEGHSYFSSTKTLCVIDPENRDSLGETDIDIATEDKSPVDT
# Sequence of Cytochrome P450 1A2 (Homo sapiens) (P05177 whole entry, looked up): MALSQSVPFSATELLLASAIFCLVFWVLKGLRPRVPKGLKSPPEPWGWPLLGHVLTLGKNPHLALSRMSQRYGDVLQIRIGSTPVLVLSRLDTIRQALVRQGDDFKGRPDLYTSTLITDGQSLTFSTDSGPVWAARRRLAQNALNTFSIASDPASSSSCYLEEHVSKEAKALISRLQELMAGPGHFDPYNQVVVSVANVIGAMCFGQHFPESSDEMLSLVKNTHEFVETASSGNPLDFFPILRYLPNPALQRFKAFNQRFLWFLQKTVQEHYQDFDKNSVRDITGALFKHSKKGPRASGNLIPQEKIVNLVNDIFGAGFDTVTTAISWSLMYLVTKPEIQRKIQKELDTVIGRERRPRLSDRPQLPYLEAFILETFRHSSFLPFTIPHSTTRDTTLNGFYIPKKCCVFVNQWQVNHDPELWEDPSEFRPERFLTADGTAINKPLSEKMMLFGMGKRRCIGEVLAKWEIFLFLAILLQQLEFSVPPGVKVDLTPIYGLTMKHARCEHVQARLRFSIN
# Sequence of Cytochrome P450 3A4 (Homo sapiens) (P08684 whole entry, looked up): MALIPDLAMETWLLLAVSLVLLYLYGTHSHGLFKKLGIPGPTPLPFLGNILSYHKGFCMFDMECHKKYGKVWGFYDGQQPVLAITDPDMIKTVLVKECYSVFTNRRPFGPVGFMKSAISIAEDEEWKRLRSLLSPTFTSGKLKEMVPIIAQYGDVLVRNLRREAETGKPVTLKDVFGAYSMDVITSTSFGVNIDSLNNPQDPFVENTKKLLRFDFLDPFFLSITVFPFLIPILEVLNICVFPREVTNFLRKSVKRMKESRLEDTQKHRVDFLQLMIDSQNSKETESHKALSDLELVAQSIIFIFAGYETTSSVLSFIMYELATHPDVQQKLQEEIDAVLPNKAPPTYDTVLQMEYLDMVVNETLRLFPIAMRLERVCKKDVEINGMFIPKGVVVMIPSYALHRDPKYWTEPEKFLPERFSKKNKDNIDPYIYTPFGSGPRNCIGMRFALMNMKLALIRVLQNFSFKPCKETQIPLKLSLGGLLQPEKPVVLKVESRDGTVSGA
# Sequence of Muscarinic acetylcholine receptor M1 (Rattus norvegicus) (P08482 whole entry, looked up): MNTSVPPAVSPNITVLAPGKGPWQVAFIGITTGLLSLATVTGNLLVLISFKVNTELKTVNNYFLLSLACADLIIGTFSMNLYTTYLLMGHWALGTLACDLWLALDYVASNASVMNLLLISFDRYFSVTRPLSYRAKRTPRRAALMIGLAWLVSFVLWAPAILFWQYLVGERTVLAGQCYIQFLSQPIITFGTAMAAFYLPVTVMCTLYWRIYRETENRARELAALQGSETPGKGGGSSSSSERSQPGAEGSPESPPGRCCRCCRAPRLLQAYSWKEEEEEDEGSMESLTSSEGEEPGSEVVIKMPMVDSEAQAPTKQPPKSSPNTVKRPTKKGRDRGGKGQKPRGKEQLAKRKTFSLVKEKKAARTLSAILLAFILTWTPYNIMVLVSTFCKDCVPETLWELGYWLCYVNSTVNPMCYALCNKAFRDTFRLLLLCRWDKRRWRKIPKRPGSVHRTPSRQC
# Sequence of Alpha-galactosidase (Coffea arabica) (Q42656 whole entry, looked up): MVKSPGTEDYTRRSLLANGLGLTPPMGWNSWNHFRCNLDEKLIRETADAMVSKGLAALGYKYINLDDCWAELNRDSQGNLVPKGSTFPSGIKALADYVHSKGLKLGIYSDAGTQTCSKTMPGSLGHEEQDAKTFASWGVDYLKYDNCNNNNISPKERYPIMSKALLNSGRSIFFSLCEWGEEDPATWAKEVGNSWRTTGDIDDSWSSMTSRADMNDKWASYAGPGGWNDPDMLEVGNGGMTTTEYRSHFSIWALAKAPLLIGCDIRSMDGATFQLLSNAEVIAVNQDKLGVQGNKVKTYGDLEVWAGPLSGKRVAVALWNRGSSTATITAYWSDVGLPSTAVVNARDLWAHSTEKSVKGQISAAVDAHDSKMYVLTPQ
# Sequence of Cytochrome P450 2C19 (Homo sapiens) (P33261 whole entry, looked up): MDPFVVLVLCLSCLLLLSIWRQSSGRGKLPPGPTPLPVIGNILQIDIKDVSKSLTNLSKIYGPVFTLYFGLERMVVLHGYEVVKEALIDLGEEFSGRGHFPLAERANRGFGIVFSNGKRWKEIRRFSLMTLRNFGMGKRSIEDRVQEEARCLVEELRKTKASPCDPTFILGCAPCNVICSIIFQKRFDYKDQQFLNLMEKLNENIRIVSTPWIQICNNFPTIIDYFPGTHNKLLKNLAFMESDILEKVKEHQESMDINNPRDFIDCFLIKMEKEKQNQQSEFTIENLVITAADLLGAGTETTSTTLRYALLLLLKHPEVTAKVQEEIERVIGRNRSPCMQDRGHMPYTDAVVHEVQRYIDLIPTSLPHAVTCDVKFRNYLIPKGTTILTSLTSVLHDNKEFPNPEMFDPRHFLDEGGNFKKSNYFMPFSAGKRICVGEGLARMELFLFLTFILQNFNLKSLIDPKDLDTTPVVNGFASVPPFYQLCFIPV
smiles,measurement,setting,value
O=C(O)c1cc[c]([Hg][S]c2ncnc3nc[nH]c23)cc1,Potency,[1],0.146 µM (active)
same,Potency,[2],0.316 µM (active)
same,"activity, negative = inhibition",[3],-16.1%
same,Potency,[4],> 46 µM
same,Potency,[5],> 9.22 µM
same,"activity change, negative = inhibition",[6],3.39% [at 11.4 µM]
same,outcome,[7],inactive
same,Potency,[8],1.26 µM (active)
same,Potency,[9],0.631 µM (active)
O=C(O)[C@H]1CCN1,"activity change, negative = inhibition",[10],-3.07% [at 38 µM]
same,Potency,[2],inactive
same,"activity change, negative = inhibition",[11],0.684% [at 38 µM]
same,"activity, negative = inhibition",[3],3.4% [at 38 µM]
same,Potency,[4],> 46 µM
same,Potency,[5],> 46 µM
same,Potency,[6],inactive
same,outcome,[7],inactive
same,outcome,[12],inactive
same,Potency,[8],inactive
same,Potency,[13],inactive
same,Potency,[14],inactive
same,outcome,[15],inactive
same,Potency,[16],inactive
same,Potency,[17],inactive
same,outcome,[18],inactive
same,outcome,[19],inactive
same,outcome,[20],inactive
same,outcome,[21],inactive
same,outcome,[22],inactive
same,outcome,[23],inactive
C[C@@H]1O[C@H](OC2[C@@H](O)[C@H](O)C(O)[C@H](O)[C@H]2O)[C@@H](N)C[C@@H]1N=C(N)C(=O)O (some centres not stated),Potency,[1],> 11.4 µM
same,"activity change, negative = inhibition",[10],-0.614%
same,"activity, negative = inhibition",[3],8.32%
same,Potency,[4],> 46 µM
same,Potency,[5],> 9.22 µM
same,"activity change, negative = inhibition",[6],1.04% [at 11.4 µM]
same,outcome,[7],inactive
same,activation,[24],3.06%
CSC([N-]/N=C/c1cccc(C)n1)=[S]=[Cu].CS[C@H]([S-])[N-]/N=C/c1cccc(C)n1,Potency,[1],> 11.4 µM
same,Potency,[2],0.631 µM (active)
same,"activity change, negative = inhibition",[11],-102% (active)
same,Potency,[4],> 46 µM
same,Potency,[5],> 9.22 µM
same,"activity change, negative = inhibition",[6],-6.87% [at 11.4 µM]
same,Potency,[8],0.251 µM (active)
same,Potency,[13],3.98 µM (active)
same,Potency,[9],0.199 µM (active)
